Consider 4 compounds from PubChem BioAssay (NCATS).

For assay [1], the target named is Glucocorticoid receptor (Homo sapiens) (UniProt P04150). In words: qHTS assay for small molecule agonists of glucocorticoid receptor signaling (AID 588532; active means well fitted curve in the direction sought with a large enough effect in the signal ratio, with a control signal flat; the % refers to the signal ratio;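 further: 100% = dexamethasone at 0.1 µM and 0% = DMSO only wells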). The following applies: HeLa MMTV-bla, beta-lactamase ratio, agonist, 18 h; activation: stronger effect = higher value, percent of dexamethasone control, DMSO zero. An outline of the steps: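 Quantitative HTS using CellSensor MMTV-bla HeLa cells in charcoal/dextran-treated serum; compounds tested up to 92 uM. After 18 h at 37 C, CCF4 dye reported reporter induction.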

The target is the same in assay [2]. Nature of the assay: qHTS assay for small molecule antagonists of glucocorticoid receptor signaling (AID 588533; active means well fitted inhibition curve with a large enough effect in the signal ratio, with a control signal flat, not every such curve was filed as active; the % refers to the signal ratio;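 further: cells stimulated with 2 nM dexamethasone as agonist; on the % scale 0 is the no-effect control and ±100 the full control effect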). Summed up: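 Antagonist-mode qHTS: compound titrations added to GRE-bla HeLa cells, then dexamethasone 2 nM final; 18 h, 37 C. CCF4 FRET fluorescence normalized to dexamethasone and DMSO; IC50 from Hill fit.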
For assay [3], the target named is Peroxisome proliferator-activated receptor delta (Homo sapiens) (UniProt Q03181). In words: qHTS assay for small molecule agonists of peroxisome proliferator-activated receptor delta signaling (AID 588534).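 Further: 0% = DMSO basal wells and 100% = positive control agonist at 10 µM.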 Summed up:
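Reporter cells were plated and held 5 hrs at 37 C before compounds were added. After 18 hrs at 37 C, CCF4 dye was loaded for 2 hrs at RT and fluorescence measured.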

Assay [4] in a line: qHTS assay for small molecule antagonists of peroxisome proliferator-activated receptor delta signaling (AID 588535; active means well fitted inhibition curve with a large enough effect in the signal ratio, with a control signal flat, not every such curve was filed as active; the % refers to the signal ratio;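 on max response: cells co-treated with a PPAR-delta agonist as stimulator during compound exposure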). The following applies: HEK293T PPARd-UAS-bla, beta-lactamase FRET ratio, 18 h; 460 nm channel. An outline of the steps:
(§1)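 Cell-based beta-lactamase assay in antagonist mode: 4000 HEK293T PPAR-delta-UAS-bla cells per well, 5 hr preincubation then 18 hr compound incubation at 37 C. IC50 obtained by Hill equation fitting.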

In assay [5] the target is Peroxisome proliferator-activated receptor delta (Homo sapiens) (UniProt Q03181). The description is as above. Summed up:
as §1

In assay [6] the target is Peroxisome proliferator-activated receptor gamma (Homo sapiens) (UniProt P37231). In words: qHTS assay for small molecule agonists of peroxisome proliferator-activated receptor gamma signaling (AID 588536; active means well fitted curve in the direction sought with a large enough effect in the signal ratio, with a control signal flat, not every such curve was filed as active; the % refers to the signal ratio;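 further: 0% = DMSO basal wells and 100% = rosiglitazone at 2 µM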). Summed up: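 HEK293 UAS-bla reporter line, 1% charcoal/dextran FBS; titration, 16 h, 37 C; CCF4 loading 2 h RT; fluorescence 460/530 nm. Normalized to rosiglitazone 2 uM = 100%, DMSO = 0%.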

For assay [7] the target is unchanged. Nature of the assay: qHTS assay for small molecule antagonists of peroxisome proliferator-activated receptor gamma signaling (AID 588537; active means well fitted inhibition curve with a large enough effect in the signal ratio, with a control signal flat, not every such curve was filed as active; the % refers to the signal ratio;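 further: reporter cells co-stimulated with 50 nM rosiglitazone agonist during compound treatment; % of control where 0% means no effect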). An outline of the steps:
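Inhibitors of agonist-stimulated UAS-bla reporter activity were sought in HEK293 cells; rosiglitazone (50 nM) defined full signal and DMSO baseline. Curves fitted to Hill model gave IC50 and efficacy.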

The target in assay [8] is Vitamin D3 receptor (Homo sapiens) (UniProt P11473). Nature of the assay: qHTS assay for small molecule antagonists of vitamin D receptor signaling (AID 588541).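 Further: receptor activated by calcitriol during compound treatment; series mostly up to about 77 µM; on the % scale 0 is the no-effect control and ±100 the full control effect.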 Summed up:
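Antagonist-mode beta-lactamase reporter assay: HEK293T VDR-UAS-bla cells were exposed to titrated compound alongside 1-alpha,25-dihydroxyvitamin D3 at 3 nM final for 16 h. Values were normalized to the 50 nM agonist control and DMSO basal, with IC50 and efficacy from Hill equation fits.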

Assay [9] shares this target. In words: qHTS assay for small molecule agonists of vitamin D receptor signaling (AID 588543).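 Further: 0% = DMSO basal and 100% = reference agonist control.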 An outline of the steps:
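qHTS in agonist mode: compound titrations stimulate a VDR-driven β-lactamase reporter in HEK293T cells over 16 h at 37 °C. Response normalized to 50 nM 1α,25-dihydroxyvitamin D3 = 100%, DMSO = 0%; Hill fitting gives EC50 and maximal response.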

The nature of assay [10]: qHTS assay for small molecule agonists of retinoid X receptor alpha signaling (AID 588544).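 On activation: 0% = DMSO basal wells and 100% = reference agonist.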 As to conditions: HEK293T RXRa-UAS-bla, beta-lactamase reporter, 18 h; 530 nm emission.
Assay [11] has as its target Retinoic acid receptor RXR-alpha (Homo sapiens) (UniProt P19793). The description is as above.
Assay [12] deals with Thyroid hormone receptor beta (Homo sapiens) (UniProt P10828). In words: qHTS assay for small molecule agonists of thyroid hormone receptor beta signaling (AID 588545). Summed up:
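In this cell-based screen, titrated compounds act on HEK 293 cells held in medium with 2% charcoal/dextran FBS, NEAA and pyruvate for 18 hrs at 37 C. Responses are expressed relative to T3 (10 nM) as 100% and basal DMSO as 0%.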

The nature of assay [13]: qHTS assay for small molecule antagonists of retinoid X receptor alpha signaling (AID 588546; active means well fitted inhibition curve with a large enough effect in the signal ratio, with a control signal flat, not every such curve was filed as active; the % refers to the signal ratio;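 further: cells stimulated with 9-cis-retinoic acid as agonist; on the % scale 0 is the no-effect control and ±100 the full control effect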). As to conditions: HEK293T RXRa-UAS-bla, beta-lactamase ratio, antagonist mode; measured here: W530 green channel, cytotoxicity proxy. An outline of the steps:
(§2)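 Beta-lactamase reporter inhibition, read as CCF4 fluorescence ratio (ex 405, em 460/530 nm) after 2 h at RT. HEK293T UAS-bla cells, 2500/well, were stimulated with 9-cis-RA at 500 or 100 nM final alongside test compound for 18 h at 37 C.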

The target of assay [14] is Retinoic acid receptor RXR-alpha (Homo sapiens) (UniProt P19793). The assay is described as above. As to conditions: HEK293T RXRa-UAS-bla, beta-lactamase ratio, antagonist mode. Summed up:
as §2

Assay [15] deals with Thyroid hormone receptor beta (Homo sapiens) (UniProt P10828). Nature of the assay: qHTS assay for small molecule antagonists of thyroid hormone receptor beta signaling (AID 588547; active means well fitted inhibition curve with a large enough effect in the signal ratio, with a control signal flat, not every such curve was filed as active; the % refers to the signal ratio;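 further: cells stimulated with 0.4 nM T3 agonist during compound exposure; series mostly up to about 77 µM; on the % scale 0 is the no-effect control and ±100 the full control effect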). The following applies: TR-UAS-bla HEK293, beta-lactamase ratio, antagonist mode, 18 h. Summed up: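 Inhibition of T3-driven (0.4nM final) beta-lactamase reporter activity was measured over 0.59 nM to 92 uM compound after 18 h at 37 C. The cells were GripTite HEK293 TR-UAS-bla in charcoal/dextran-stripped serum, with CCF4 ratio read-out and IC50 from Hill fits.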

Assay [16] can be described thus: qHTS assay for small molecule activators of the p53 signaling pathway (AID 651743; active means well fitted activation curve with a large enough effect in the signal ratio, not every such curve was filed as active; the % refers to the signal ratio; further: series mostly up to about 92 µM; % of control where 0% means no effect). The following applies: HCT-116 p53RE-bla, beta-lactamase FRET ratio, 16 h; activation: stronger effect = higher value. An outline of the steps:
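Screen for p53 pathway agonists uses stably transfected p53RE-bla HCT-116 cells, 4,000 per well, treated 16 h at 37 C with compounds in DMSO.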

A short description of assay [17]: qHTS assay for small molecule activators of the nuclear factor-kappa B (NF-kB) signaling pathway (AID 651749; active means well fitted activation curve with a large enough effect in the signal ratio; the % refers to the signal ratio; further: series mostly up to about 77 µM; % of control where 0% means no effect). The following applies: NF-kB-bla ME-180 cells, beta-lactamase FRET ratio, 16 h; activation: stronger effect = higher value. Summed up: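 Stably transfected ME-180 line; NF-kB response element upstream of beta-lactamase. Treatment: compound or DMSO, 16 hr. Detection: fluorescent FRET substrate.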

Assay [18] is described as follows: qHTS assay for environmental chemicals that activate the Aryl hydrocarbon Receptor (AhR) signaling pathway (AID 651777; active means well fitted curve in the direction sought with a large enough effect; an effect the other way counts as inactive or inconclusive; further: % of control where 0% means no effect; nearly all actives have a fitted effect of over 15% in size). As to conditions: 1A2-DRE human hepatoma cells, luciferase, 24 h; activation: stronger effect = higher value. An outline of the steps: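 1A2-DRE human hepatoma reporter line; 1,200 cells/well; cmpd or DMSO 24 h, 37 C/5% CO2; One-Glo 30 min RT; luciferase lum.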

Assay [19] addresses Peroxisome proliferator-activated receptor alpha (Homo sapiens) (UniProt Q07869). In words: qHTS assay for small molecule agonists of the peroxisome proliferator-activated receptor alpha (PPARalpha) signaling pathway (AID 651778; active means well fitted curve in the direction sought with a large enough effect; an effect the other way counts as inactive or inconclusive; further: % of control where 0% means no effect). As to conditions: PathHunter PPARalpha complementation, chemiluminescence, 6 h; max response: stronger effect = higher value. Summed up:
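Chemiluminescence from complemented enzyme reported PPARalpha activation in cells after 6 hr of compound treatment at 37 C. The detection reagent was incubated for 60 min at room temperature, and compounds were scored as agonists.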

Assay [20] can be described thus: qHTS assay for small molecule agonists of the antioxidant response element (ARE) signaling pathway measured by Nrf2-dependant transcriptional activity (AID 720636; active means well fitted curve in the direction sought with a large enough effect in the repeat runs; an effect the other way counts as inactive or inconclusive;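 further: HepG2 cells with an ARE-driven luciferase reporter; % of control where 0% means no effect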). Summed up:
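Cells: ARE-luc HepG2 with Nrf2-responsive luciferase. Medium contained 1% dialyzed FBS. Compound exposure lasted 16 hr at 37 C and 5% CO2, followed by ONE-Glo luciferase detection.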

The nature of assay [21]: qHTS assay for small molecule agonists of the antioxidant response element (ARE) signaling pathway measured by Nrf2-dependant transcriptional activity - cell viability counter screen (AID 720653; active means well fitted curve in the direction sought with a large enough effect in the repeat runs; an effect the other way counts as inactive or inconclusive; further: on the % scale 0 is the no-effect control and ±100 the full control effect). The following applies: ARE-bla HepG2 viability, CellTiter-Glo ATP luminescence, 16 h; max response: stronger effect = lower value. Summed up:
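Cytotoxicity counter screen: intracellular ATP quantified by CellTiter-Glo luminescence in the same ARE-bla HepG2 plates, after 16 h compound exposure and a 2 h beta-lactamase substrate step.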

Assay [22] is described as follows: qHTS assay for cell viability of HEK293 cells (AID 743288; active means well fitted curve in the direction sought with a large enough effect; an effect the other way counts as inactive or inconclusive; further: on the % scale 0 is the no-effect control and ±100 the full control effect; nearly all actives have a fitted effect of over 50% in size). The following applies: ATP luminescence (CellTiter-Glo), 18 h; max response: stronger effect = lower value. An outline of the steps: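 The Tox21 protocol used parental HEK293 cells treated for 18 h at 37 C with compounds delivered by pintool; ATP-coupled luminescence after 30 min at room temperature gave viability.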

Assay [23] is described as follows: qHTS assay for cell viability of the p53RE-bla HCT-116 cell line (AID 743292; active means well fitted curve in the direction sought with a large enough effect; an effect the other way counts as inactive or inconclusive; further: on the % scale 0 is the no-effect control and ±100 the full control effect; nearly all actives have a fitted effect of over 55% in size). An outline of the steps: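 HCT-116 p53RE-bla cells seeded 4,000/well; 5 h at 37 C; compound (DMSO) added; 16 h at 37 C; CellTiter-Glo added, 30 min RT; luminescence read.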
Assay [24] has as its target Nuclear receptor subfamily 1 group I member 2 (Rattus norvegicus) (UniProt Q9R1A7). In words: qHTS assay for small molecule activators of the rat pregnane X receptor (rPXR) signaling pathway (AID 651751; call rule not given here; further: 0% is about no effect). The following applies: rPXR reporter cells, luciferase (One-Glo), 24 h.
Assay [25] has as its target Cytochrome P450 3A4 (Homo sapiens) (UniProt P08684). In words: qHTS Assay for Activators of Cytochrome P450 3A4 (AID 885; active means well fitted curve in the direction sought with a large enough effect; an effect the other way counts as inactive or inconclusive; further: nearly all actives have a fitted effect of over 65% in size). An outline of the steps:
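Quantitative HTS format: compounds preincubated with 20nM human CYP3A4 and Luciferin-PPXE substrate at KM, reaction started by NADPH regeneration, stopped after 60 min, luciferase luminescence read 20 min later.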

Assay [26] concerns the target Bile acid receptor (Homo sapiens) (UniProt Q96RI1). Nature of the assay: qHTS assay for small molecule agonists of farnesoid X receptor signaling (AID 588527).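 Further: series mostly up to about 77 µM; 0% = vehicle basal and 100% = reference agonist.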 The following applies: HEK293T FXR-UAS-bla, beta-lactamase ratio, 16 h; activation: stronger effect = higher value. Summed up: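 Quantitative HTS used FXR-UAS-bla HEK293T cells with 16 h compound incubation at 37 C. EC50 values came from concentration-response curves normalized to chenodeoxycholic acid.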

Assay [27] addresses Nuclear receptor ROR-gamma (Homo sapiens) (UniProt P51449). In words: qHTS assay for small molecule antagonists of the retinoid-related orphan receptor gamma (ROR-gamma) signaling pathway (AID 651802; active means well fitted curve in the direction sought with a large enough effect; an effect the other way counts as inactive or inconclusive;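 further: CHO cells with doxycycline-induced ROR-gamma expression; luciferase reporter luminescence driven by ROR response element; series mostly up to about 92 µM; on the % scale 0 is the no-effect control and ±100 the full control effect; nearly all actives have a fitted effect of over 60% in size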). An outline of the steps:
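Antagonism is scored as a fall in luminescence from a RORE-luciferase reporter in CHO cells expressing ROR under a TET-inducible promoter, measured 16hr after doxycycline induction in the presence of compound.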

Molecules are shown by their SMILES. Where “and” joins values, the source holds several entries; their conditions need not be identical. Identical values can stand only once. Inconclusive results are not listed. Calls of active or inactive are those of the source. Unless noted, the call rests on the fitted dose curve.

Chain of Peroxisome proliferator-activated receptor gamma (Homo sapiens) (P37231 whole entry, looked up): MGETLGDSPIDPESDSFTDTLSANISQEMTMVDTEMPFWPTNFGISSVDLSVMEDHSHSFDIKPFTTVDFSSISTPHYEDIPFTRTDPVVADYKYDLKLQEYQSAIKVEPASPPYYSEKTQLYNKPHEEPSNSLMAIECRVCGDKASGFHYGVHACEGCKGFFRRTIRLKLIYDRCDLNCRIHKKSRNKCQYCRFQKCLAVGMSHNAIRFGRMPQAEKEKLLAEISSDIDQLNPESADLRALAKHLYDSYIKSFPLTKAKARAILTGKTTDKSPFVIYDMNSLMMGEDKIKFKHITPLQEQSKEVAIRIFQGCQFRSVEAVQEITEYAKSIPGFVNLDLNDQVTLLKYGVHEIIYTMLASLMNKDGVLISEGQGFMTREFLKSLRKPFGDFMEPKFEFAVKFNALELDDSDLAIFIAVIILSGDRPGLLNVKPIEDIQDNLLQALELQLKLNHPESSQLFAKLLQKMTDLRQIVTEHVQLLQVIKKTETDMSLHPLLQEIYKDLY
Chain of Thyroid hormone receptor beta (Homo sapiens) (P10828 whole entry, looked up): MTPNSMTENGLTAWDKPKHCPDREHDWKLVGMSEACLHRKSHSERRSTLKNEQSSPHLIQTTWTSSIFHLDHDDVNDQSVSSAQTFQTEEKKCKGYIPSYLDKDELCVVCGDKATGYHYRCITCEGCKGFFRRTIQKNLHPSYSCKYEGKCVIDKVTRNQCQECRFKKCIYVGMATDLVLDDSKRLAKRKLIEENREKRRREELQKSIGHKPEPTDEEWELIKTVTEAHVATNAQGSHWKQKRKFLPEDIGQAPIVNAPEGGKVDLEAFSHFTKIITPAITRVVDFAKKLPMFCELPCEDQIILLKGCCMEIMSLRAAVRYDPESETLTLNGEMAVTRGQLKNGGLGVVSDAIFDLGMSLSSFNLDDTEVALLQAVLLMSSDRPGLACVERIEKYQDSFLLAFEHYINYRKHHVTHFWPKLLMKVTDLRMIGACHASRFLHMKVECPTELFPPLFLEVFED
Chain of Bile acid receptor (Homo sapiens) (Q96RI1 whole entry, looked up): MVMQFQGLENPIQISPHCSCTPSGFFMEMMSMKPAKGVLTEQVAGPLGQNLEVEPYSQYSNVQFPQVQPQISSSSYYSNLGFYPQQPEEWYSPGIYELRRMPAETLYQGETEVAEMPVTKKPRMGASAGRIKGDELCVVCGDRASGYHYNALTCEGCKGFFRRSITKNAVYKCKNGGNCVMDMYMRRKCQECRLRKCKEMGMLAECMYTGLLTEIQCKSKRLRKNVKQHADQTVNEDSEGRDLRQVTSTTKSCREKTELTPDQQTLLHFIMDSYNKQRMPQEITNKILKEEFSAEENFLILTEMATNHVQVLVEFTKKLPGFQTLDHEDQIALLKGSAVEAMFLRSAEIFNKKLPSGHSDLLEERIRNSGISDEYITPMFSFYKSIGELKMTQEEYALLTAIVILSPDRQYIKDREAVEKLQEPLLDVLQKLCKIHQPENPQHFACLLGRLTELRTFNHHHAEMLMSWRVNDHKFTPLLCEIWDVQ
Chain of Glucocorticoid receptor (Homo sapiens) (P04150 whole entry, looked up): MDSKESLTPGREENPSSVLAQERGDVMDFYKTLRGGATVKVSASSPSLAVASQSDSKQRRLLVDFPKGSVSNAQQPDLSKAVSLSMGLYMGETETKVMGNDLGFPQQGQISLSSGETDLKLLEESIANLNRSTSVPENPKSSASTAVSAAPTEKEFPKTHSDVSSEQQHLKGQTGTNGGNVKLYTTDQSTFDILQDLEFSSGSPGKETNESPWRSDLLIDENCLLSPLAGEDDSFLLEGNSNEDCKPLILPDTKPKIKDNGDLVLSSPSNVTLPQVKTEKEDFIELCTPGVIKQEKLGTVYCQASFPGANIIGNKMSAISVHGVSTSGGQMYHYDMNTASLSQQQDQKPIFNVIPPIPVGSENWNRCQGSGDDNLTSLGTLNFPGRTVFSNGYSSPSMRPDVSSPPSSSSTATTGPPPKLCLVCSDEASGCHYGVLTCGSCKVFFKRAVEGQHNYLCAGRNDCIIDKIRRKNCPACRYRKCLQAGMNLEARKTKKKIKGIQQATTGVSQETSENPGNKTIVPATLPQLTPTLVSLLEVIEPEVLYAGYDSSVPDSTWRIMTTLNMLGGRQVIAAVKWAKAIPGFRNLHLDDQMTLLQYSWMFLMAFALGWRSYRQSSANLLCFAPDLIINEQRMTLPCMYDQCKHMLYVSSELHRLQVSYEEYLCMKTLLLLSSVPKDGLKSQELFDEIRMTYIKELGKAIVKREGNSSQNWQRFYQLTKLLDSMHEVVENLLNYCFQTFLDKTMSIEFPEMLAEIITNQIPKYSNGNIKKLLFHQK
Chain of Peroxisome proliferator-activated receptor delta (Homo sapiens) (Q03181 whole entry, looked up): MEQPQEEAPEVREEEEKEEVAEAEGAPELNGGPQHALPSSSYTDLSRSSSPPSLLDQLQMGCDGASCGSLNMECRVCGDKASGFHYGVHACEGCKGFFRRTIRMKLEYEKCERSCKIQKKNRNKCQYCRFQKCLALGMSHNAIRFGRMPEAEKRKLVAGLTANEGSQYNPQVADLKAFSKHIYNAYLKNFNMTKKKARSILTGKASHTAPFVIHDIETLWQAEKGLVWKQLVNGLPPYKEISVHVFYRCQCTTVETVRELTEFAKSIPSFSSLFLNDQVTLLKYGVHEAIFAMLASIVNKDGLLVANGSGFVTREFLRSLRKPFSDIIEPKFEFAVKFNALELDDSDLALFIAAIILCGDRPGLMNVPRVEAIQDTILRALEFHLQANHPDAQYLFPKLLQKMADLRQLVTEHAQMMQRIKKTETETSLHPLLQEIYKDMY
Chain of Retinoic acid receptor RXR-alpha (Homo sapiens) (P19793 whole entry, looked up): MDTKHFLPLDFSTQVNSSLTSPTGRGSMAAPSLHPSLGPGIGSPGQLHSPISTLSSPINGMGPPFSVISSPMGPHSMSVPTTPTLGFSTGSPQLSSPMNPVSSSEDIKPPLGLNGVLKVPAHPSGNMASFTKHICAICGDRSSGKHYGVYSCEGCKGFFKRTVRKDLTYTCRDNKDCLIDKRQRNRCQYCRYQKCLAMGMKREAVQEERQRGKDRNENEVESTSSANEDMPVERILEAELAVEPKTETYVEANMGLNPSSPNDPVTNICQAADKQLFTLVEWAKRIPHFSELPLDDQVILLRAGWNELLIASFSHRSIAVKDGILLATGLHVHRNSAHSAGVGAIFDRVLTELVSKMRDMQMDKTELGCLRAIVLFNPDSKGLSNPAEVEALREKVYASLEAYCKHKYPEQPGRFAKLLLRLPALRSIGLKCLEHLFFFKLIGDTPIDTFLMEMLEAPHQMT
Chain of Vitamin D3 receptor (Homo sapiens) (P11473 whole entry, looked up): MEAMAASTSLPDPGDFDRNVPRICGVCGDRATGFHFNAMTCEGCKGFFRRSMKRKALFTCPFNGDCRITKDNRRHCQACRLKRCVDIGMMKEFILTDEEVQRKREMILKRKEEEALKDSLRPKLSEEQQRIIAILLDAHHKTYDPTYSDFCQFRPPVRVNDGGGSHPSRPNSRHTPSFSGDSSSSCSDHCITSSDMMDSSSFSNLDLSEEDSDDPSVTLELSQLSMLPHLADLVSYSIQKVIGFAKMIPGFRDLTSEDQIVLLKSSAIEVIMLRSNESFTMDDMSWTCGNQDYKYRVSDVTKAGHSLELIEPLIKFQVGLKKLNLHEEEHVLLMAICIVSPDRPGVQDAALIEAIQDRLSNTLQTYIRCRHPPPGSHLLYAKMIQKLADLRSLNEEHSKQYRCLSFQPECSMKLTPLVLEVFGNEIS
Chain of Nuclear receptor subfamily 1 group I member 2 (Rattus norvegicus) (Q9R1A7 whole entry, looked up): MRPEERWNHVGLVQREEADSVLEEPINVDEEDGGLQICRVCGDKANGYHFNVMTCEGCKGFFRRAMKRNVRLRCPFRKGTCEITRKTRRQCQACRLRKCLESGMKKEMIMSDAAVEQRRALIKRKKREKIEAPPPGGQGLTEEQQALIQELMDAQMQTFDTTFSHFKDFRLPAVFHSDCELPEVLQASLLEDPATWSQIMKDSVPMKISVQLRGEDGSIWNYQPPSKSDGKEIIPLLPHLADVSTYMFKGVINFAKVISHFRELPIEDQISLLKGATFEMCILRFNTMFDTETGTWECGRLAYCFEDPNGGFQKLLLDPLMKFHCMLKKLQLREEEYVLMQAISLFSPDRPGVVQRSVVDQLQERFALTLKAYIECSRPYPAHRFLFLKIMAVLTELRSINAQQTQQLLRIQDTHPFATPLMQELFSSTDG
Chain of Peroxisome proliferator-activated receptor alpha (Homo sapiens) (Q07869 whole entry, looked up): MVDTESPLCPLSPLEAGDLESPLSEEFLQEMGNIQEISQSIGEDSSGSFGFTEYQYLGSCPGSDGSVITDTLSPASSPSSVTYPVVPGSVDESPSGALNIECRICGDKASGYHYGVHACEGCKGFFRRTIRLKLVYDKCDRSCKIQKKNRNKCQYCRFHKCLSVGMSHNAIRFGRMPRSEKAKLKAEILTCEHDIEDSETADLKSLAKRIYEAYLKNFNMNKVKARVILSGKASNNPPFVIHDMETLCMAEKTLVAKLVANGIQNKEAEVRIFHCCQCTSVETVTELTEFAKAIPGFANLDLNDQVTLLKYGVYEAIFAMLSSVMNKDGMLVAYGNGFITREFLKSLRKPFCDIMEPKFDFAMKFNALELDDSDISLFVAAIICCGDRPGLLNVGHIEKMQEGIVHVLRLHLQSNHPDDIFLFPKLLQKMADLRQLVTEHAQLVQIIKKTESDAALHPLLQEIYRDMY
Chain of Cytochrome P450 3A4 (Homo sapiens) (P08684 whole entry, looked up): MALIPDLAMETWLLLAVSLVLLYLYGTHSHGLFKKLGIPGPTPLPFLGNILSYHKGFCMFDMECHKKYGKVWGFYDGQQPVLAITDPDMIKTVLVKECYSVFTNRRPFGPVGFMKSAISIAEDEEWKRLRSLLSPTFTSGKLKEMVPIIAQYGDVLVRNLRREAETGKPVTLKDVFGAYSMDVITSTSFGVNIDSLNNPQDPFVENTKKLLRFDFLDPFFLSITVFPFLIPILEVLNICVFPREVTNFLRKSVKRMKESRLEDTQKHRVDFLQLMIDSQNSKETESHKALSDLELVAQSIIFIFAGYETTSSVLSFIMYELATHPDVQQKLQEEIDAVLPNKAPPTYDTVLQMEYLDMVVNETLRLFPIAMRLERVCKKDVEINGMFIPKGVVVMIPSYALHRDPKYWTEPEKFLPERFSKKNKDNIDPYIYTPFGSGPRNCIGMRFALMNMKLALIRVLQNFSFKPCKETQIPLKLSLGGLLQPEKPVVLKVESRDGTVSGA

On to `CCOP(=S)(Oc1cnc(C(C)(C)C)nc1)OC(C)C` (configuration not stated), for which the activation was 2.58% (inactive) in assay [1], -2.32% (inactive) in [16], -0.139% (inactive) in assay [17] and 6.61% (inactive) in [18]. Also, the Potency entry in assay [2], in assay [5], in [6], in [7], in assay [8] and in assay [11] was “inactive” throughout. Moreover, the Potency entry in assay [12], in [20] and in assay [23] was “inactive” each time. The result in [3] and in assay [9] was inactive. Besides, the max response in assay [4] was -24.6%; in assay [10], -5.29%; in [13] it was 10.2%; in assay [14], 1.44% (inactive); in assay [19], -0.258% (inactive); in assay [21], -5.89% (inactive). Also, the results for the max response in [22] and in assay [24] were -6.73% (inactive) and 6.76% (inactive), respectively. Besides, in assay [15], the activity change % (negative = inhibition) is 4.48% (inactive).
For the compound `CCCCC(CC)COC(=O)CCCCC(=O)OCC(CC)CCCC` (configuration not stated), the Potency entry in [25] and in [27] was “inactive” throughout. Further, in assay [26], the activation was -0.368% (inactive) and -0.458% (inactive). In addition, in assay [3], the compound was classed as inactive. For the same compound, the activity change % (negative = inhibition) in assay [15] was 4.91% (inactive).
Take `CCOC(=O)C(C)Oc1ccc(Oc2nc3ccc(Cl)cc3o2)cc1` (configuration not stated): the activation in assay [26] is -3.02% (inactive). Besides, in assay [6], the Potency entry is “inactive”.
Take `C1=Cc2cccc3cccc1c23`: the activation is -9.46% (inactive) in [1], -6.25% (inactive) in assay [16], 0.838% (inactive) in [17] and 0.26% (inactive) in assay [18]. The Potency result in assay [2], in assay [5], in assay [7], in assay [8], in [11] and in assay [12] was “inactive” throughout. The Potency result in assay [20] and in [23] was “inactive” throughout. The call in assay [3] and in [9] was inactive. In addition, the max response in assay [4] is -1.47%; in [10], -12.5%; in [19], 3.92% (inactive); in assay [21] it was -6.24% (inactive); in assay [22], -13.5% (inactive); in [24] it was 3.17% (inactive). In [15], the activity change % (negative = inhibition) was 1.99% (inactive).
